# Dicer processing: inhibitors of Dicer pre-microRNA processing, primary screen, biochemical, cat-ELCCA, chemiluminescence | cat-ELCCA pre-miR-21 Dicer processing; active compounds read high | AID 1347074, 2019 | z-score at 25 µM | Endoribonuclease Dicer (Homo sapiens), Q9UPY3 | 6% of 47,000 active; in the data active means z-score above about 3, passing the limit was not always enough;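 further: plate controls were vehicle for no effect and no enzyme for full effect; higher signal means more uncleaved substrate so more Dicer inhibition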
# An asterisk follows results filed as active. The full list was thinned out, with hits kept by preference.
SMILES,Dicer processing
COc1ccc(Nc2nc(-c3cccnc3)nc3ccccc23)cc1,-1.23
COc1ccc(-n2nnnc2/C(=C/N(C)C)C(=O)c2ccc(Cl)cc2)cc1,-0.33
CSc1ccc(/C=N/Nc2ccc(Cl)cc2Cl)s1,5.18
COc1ccc(C2C(C#N)=C3N=C(N)c4ccccc4N3C3=C2C(=O)CC(C)(C)C3)cc1OC (configuration not stated),8.18*
O=C1CC(NCc2ccc(Cl)cc2)C(=O)N1c1ccc(Br)cc1 (configuration not stated),-3.31
CCOC(=O)CNC(=O)c1ccc(C(F)(F)F)cc1,0.43
CSCCC(NC(=O)c1ccc(C(F)(F)F)cc1)C(=O)NN (configuration not stated),-0.55
CCCN(CCC)S(=O)(=O)c1cccc(-c2cn3cccc(C)c3n2)c1,0.04
COc1ccc(OC(C)c2nc(-c3ccc(Cl)cc3)no2)cc1 (configuration not stated),2.36
C=CCN1C(=O)C(O)(CC(=O)c2ccc(C)cc2C)c2ccccc21 (configuration not stated),-1.03
CCOC(=O)c1c(O)c(O)c(C(=O)OCC)n1-c1ccccc1,-0.94
FC(F)(F)c1ccc(-c2nnc3ccc(N4CCCCC4)nn23)cc1,0.25
CC1CN=C(SCc2ccc(Cl)cc2)N1 (configuration not stated),2.29
FC(F)(F)c1cccc(N=Cc2c(-c3ccccc3)nc3n2CCS3)c1,2.74
CC(C)(O)C#Cc1ccc(/C=N/Nc2c(Cl)cc(Cl)cc2Cl)cc1,2.46
CN(C)/C=C/C(=O)c1ccc(C#Cc2ccccc2)cc1,1.41
COc1ccc(C)cc1NC(c1cccnc1)c1ccc2cccnc2c1O (configuration not stated),2.26
Cc1cc(F)ccc1S(=O)(=O)Nc1c(C)n(C)n(-c2ccccc2)c1=O,-0.46
C/C(=N\Nc1ccc(S(=O)(=O)NCc2ccco2)cc1[N+](=O)[O-])c1ccc(F)cc1,-0.3
NC(=O)CCS(=O)CCC(N)=O,-1.81
Cc1ccc(-c2nnc3c4ccccc4c(C)nn23)cc1S(=O)(=O)N1CCC(C)CC1,5.48*
CSc1sc(C#N)c2c1/C(=N\O)CCC2,4.4*
O=C1N=C(c2ccccc2)C(c2ccccc2)N1 (configuration not stated),2.92
CSc1sc(-c2ccnc(=S)[nH]2)c2c1C(=O)CC(C)(C)C2,-5.46
COc1ccc2nc(NC(=O)Nc3ccc(Cl)cc3)sc2c1,2.7
SMILES,Dicer processing
Nc1ccc(S(=O)(=O)NCc2ccco2)cc1,1.07
Cn1ncc(C(=O)O/N=C(\N)c2cc(C(F)(F)F)cc(C(F)(F)F)c2)c1-n1cccc1,-1.24
O=C(NCC1CCCO1)c1ccc(COc2ccc(F)cc2)o1 (configuration not stated),2.92
O=C(Nc1cccnc1)c1cc2n(n1)C(C(F)(F)F)CC(c1ccc(Br)cc1)N2 (configuration not stated),4.67*
CN(C)C=C1C(=O)CC(c2ccc(Cl)cc2)CC1=O (configuration not stated),-0.53
CCOc1cccc(C2c3c(oc4ccccc4c3=O)C(=O)N2c2nnc(C(C)C)s2)c1 (configuration not stated),-0.53
COC(=O)c1scc2c(SCc3ccccc3)cc(C(F)(F)F)nc12,5.03*
O=C1OC(c2ccccc2)=N/C1=C\c1cccc([N+](=O)[O-])c1,1.74
O=S(=O)(CS(=O)(=O)Nc1nc2ccc(Cl)cc2s1)Nc1nc2ccc(Cl)cc2s1,0.06
Cc1nn(C)c(NC(=O)c2ccc(Cl)cc2)c1Br,1.6
O=C(OCc1nc2ccccc2s1)c1ccc([N+](=O)[O-])o1,-0.88
COc1cccc(N2CC(=O)N(NC(=O)NC3CCCCC3)CC2=O)c1,2.81
O=C1/C(=C/c2ccc(Cl)cc2)N=C(c2ccccc2)N1c1ccc(F)cc1,7.9*
O=c1[nH]c(-c2cccc([N+](=O)[O-])c2)nc2ccccc12,-0.81
CC(C)(C)OC(=O)N1C(C(=O)O)COC1(C)C (configuration not stated),2.17
CNC(=O)c1cnn(-c2c(Cl)cc(Cl)cc2Cl)c1C,-1.01
Fc1ccc2[nH]c(CN3CCN(c4ccccn4)CC3)cc2c1,0.68
CC(C)S(=O)(=O)c1csc(NC(=O)Nc2cc(Cl)ccc2Cl)c1Cl,5.35*
COc1ccc(OC)c(NS(=O)(=O)c2ccc(Cl)cc2)c1,1.24
CC1(C)C(=O)C2(CCCCC2)C(=O)OC1C(=O)c1ccc(Br)cc1 (configuration not stated),-0.68
CCOC(=O)C1CCN(S(=O)(=O)c2cccs2)CC1,-1.29
CSc1cccc(-n2c(C(C)(C)C)cs/c2=N/c2ccccn2)c1,1.02
CCCCCCc1c(O)nc(SCC(=O)O)[nH]c1=O,5.67*
CSc1ccc([N+](=O)[O-])cc1-c1ccn(S(C)(=O)=O)n1,-1.09
O=C(CC1(O)C(=O)Nc2ccc(Cl)cc21)c1ccccc1 (configuration not stated),2.96
SMILES,Dicer processing
CCC(Nc1n[nH]c(=O)[nH]c1=O)C(=O)OC (configuration not stated),3.22*
CCN(CCS(=O)(=O)c1ccc(Cl)cc1)C(=O)Nc1ccccc1,3.32*
Fc1ccc(-c2nc3ncccc3o2)cc1,3.27*
O=C1CCC(=O)N1CC(=O)N1c2ccccc2Sc2ccccc21,-0.22
COCCNC(=O)c1cc2nc3c(c(C(F)(F)F)n2n1)CCc1ccccc1-3,3.21*
Cc1cc2n(n1)C(c1cccc(O)c1O)Nc1ccccc1-2 (configuration not stated),20.9*
CN(C(=O)CCCN1C(=O)c2cccc3cccc(c23)C1=O)c1ccccc1,-0.03
CCCCSC1=C(C#N)C(=O)NC(c2ccc(OC)c(OC)c2)S1 (configuration not stated),3.35*
Cc1cc([N+](=O)[O-])nn1Cc1ccc(C(=O)O)cc1,-2.25
CC12C=CC(O1)C1C(=O)N(c3ccc(C(=O)O)cc3)C(=O)C12 (configuration not stated),-0.17
CCNC(=O)C(C)NC(=O)OC(C)(C)C (configuration not stated),-0.15
CCOC(=O)Nc1nc2ccccc2[nH]1,-1
Cc1csc(NC(=O)Nc2ccc(C(F)(F)F)cc2)c1Cl,0.31
CCOC(=O)C(=CNc1ccc2c(c1)CCN2C(C)=O)C(=O)OCC,1.53
COc1cccc2c1OC(c1ccccc1)N1N=C(c3ccccc3O)CC21 (configuration not stated),1.53
Cn1c(Sc2nc3ccc(Cl)cc3s2)nnc1-c1ccc2ncccc2c1,1.94
CC1CCc2c(sc3[nH]c(=S)n(-c4ccccc4)c(=O)c23)C1 (configuration not stated),-0.48
Nc1ccc2oc(-c3cccc(Cl)c3)nc2c1,2.27
Cn1c(=O)c2c(nc(NCCCn3ccnc3)n2Cc2cccc3ccccc23)n(C)c1=O,-0.49
COC(OC)c1nc(SCC(=O)Nc2cccc(Cl)c2)ncc1C(=O)O,-2.13
O=C(/C=C/c1cccs1)Oc1c(Br)cc(Br)cc1Br,-1.17
COc1cccc2c(C)nc(NC3=NCN(CCc4ccccc4)CN3)nc12,-0.44
CC(C)OC(=O)c1cccc(C(=O)Oc2ccc(Br)cc2)n1,4.42*
CCOc1ccc(S(=O)(=O)N2CCSC2c2ccc(Br)cc2)cc1 (configuration not stated),2.7
O=c1c(=O)n2c(nn1CN1CCOCC1)sc1ccccc12,4.32*
COC(=O)c1ccc(C2Oc3c(OC)cccc3C3CC(c4ccccc4O)=NN32)cc1 (configuration not stated),1.4

# Assay outcomes: PubChem BioAssay, Center for Chemical Genomics, University of Michigan
